# Inconclusive results are not listed. More than one record can exist for a structure, and the calls need not agree. Active and inactive are the calls of the source. How the source made its calls, unless noted: active means hit-call score of the fitted dose curve at least 0.9, where 1 is the maximum; inconclusive means response in the unintended direction; inactive means score below 0.9.
# Columns and labels:
# [1] = read-out: UDP glucuronosyltransferase (UGT1A1), UGT1A1 (gene 54658); assay: LTEA_HepaRG_UGT1A1: Life Technologies and Expression Analysis (LTEA) Assay for UDP glucuronosyltransferase (UGT1A1) using HepaRG (AID 2283538; active means hit-call score of the fitted dose curve at least 0.9, where 1 is the maximum; inactive means score below 0.9); conditions: mRNA level, 48 h; actives raise or lower the signal
# How it was run: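 Differentiated human HepaRG cells in serum-free induction medium were exposed in duplicate for 48 h to eight half-log concentrations up to 100 uM in 0.5% DMSO. UGT1A1 mRNA was quantified by TaqMan qRT-PCR, normalized to ACTB, GAPDH and POLR2A, and fitted bidirectionally against DMSO.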
# [2] = read-out: UDP glucuronosyltransferase (UGT1A6), UGT1A6 (gene 54578); assay: LTEA_HepaRG_UGT1A6: Life Technologies and Expression Analysis (LTEA) Assay for UDP glucuronosyltransferase (UGT1A6) using HepaRG (AID 2283539; active means hit-call score of the fitted dose curve at least 0.9, where 1 is the maximum; inactive means score below 0.9); conditions: mRNA level, 48 h; actives raise or lower the signal
# How it was run: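 Expression was quantified by TaqMan qRT-PCR on Fluidigm arrays with ACTB/GAPDH/POLR2A normalization and bidirectional fitting against 0.5% DMSO. HepaRG cells (~100,000/well) were treated in duplicate for 48 h at eight half-log concentrations up to 100 uM in serum-free induction medium.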
# [3] = read-out: X-box binding protein 1 (XBP1), XBP1 (gene 7494); assay: LTEA_HepaRG_XBP1: Life Technologies and Expression Analysis (LTEA) Assay for X-box binding protein 1 (XBP1) using HepaRG (AID 2283540; active means hit-call score of the fitted dose curve at least 0.9, where 1 is the maximum; inactive means score below 0.9); conditions: mRNA level, 48 h; actives raise or lower the signal
# How it was run: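 XBP1 transcript by qRT-PCR (housekeeping-normalized: ACTB, GAPDH, POLR2A) after 48 h chemical treatment of HepaRG cells, 8-point half-log series topping at 100 uM, vehicle 0.5% DMSO. Gain and loss of signal fitted relative to DMSO.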
# [4] = LTEA_HepaRG_LDH_cytotoxicity: Cytotoxicity Assessment in the Life Technologies and Expression Analysis (LTEA) Assay (AID 2283563);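 on AC50: LDH activity released into spent culture medium as a marker of cell death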
# How it was run: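 LDH release into culture medium read after 48 h chemical treatment of HepaRG cells. Duplicate wells, eight-point half-log series topping at 100 uM, 0.5% DMSO vehicle and baseline.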
# [5] = TOX21_p53_BLA_p2_viability: Viability Assessment in the Tox21 HCT-116 p53 Agonism Beta-lactamase Assay, Phase 2 (AID 2283591);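 further: compound exposure lasted 16 h at 37 °C; actives lower the ATP signal meaning cytotoxicity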
# How it was run: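 HCT116 p53-bla cells, 4000/well, dosed after 5 h plating (217-fold dilution of DMSO stocks) and incubated 16 h at 37C. Viability taken as cellular ATP by CellTiter-Glo luminescence after 30 min RT; signal loss marks cytotoxicity.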
# [6] = target: Cellular tumor antigen p53 (Homo sapiens) (UniProt P04637); assay: TOX21_p53_BLA_p2_ratio: Tox21 HCT-116 p53 Agonism Beta-lactamase Assay, Ratio, Phase 2 (AID 2283592)
# Chain of Cellular tumor antigen p53 (Homo sapiens) (P04637 whole entry, looked up): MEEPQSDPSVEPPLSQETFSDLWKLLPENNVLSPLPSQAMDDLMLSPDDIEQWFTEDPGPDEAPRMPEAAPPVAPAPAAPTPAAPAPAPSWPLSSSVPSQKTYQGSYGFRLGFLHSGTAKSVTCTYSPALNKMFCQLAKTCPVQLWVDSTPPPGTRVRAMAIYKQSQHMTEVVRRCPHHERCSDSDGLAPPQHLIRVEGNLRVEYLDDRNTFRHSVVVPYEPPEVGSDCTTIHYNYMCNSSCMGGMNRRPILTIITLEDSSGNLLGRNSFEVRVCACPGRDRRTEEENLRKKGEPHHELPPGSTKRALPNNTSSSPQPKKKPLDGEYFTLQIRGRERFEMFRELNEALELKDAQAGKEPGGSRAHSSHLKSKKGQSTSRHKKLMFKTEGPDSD
# How it was run: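 Gain-of-signal p53 agonism was scored from the beta-lactamase FRET ratio (460/530 nm, 405 nm excitation) in HCT116 cells treated 16 h at 37C, 5% CO2, with DMSO serving as negative control and baseline.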
# [7] = TOX21_p53_BLA_p3_viability: Viability Assessment in the Tox21 HCT-116 p53 Agonism Beta-lactamase Assay, Phase 3 (AID 2283593);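 further: cells exposed to compound for 16 h before reading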
# How it was run: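 HCT116 cells, 4000/well, dosed 5 h after plating by pin transfer (217-fold dilution from DMSO stock) and incubated 16 h at 37C, 5% CO2. Viability read as ATP luminescence with CellTiter-Glo after 30 min at room temperature.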
# [8] = target: Cellular tumor antigen p53 (Homo sapiens) (UniProt P04637); assay: TOX21_p53_BLA_p3_ratio: Tox21 HCT-116 p53 Agonism Beta-lactamase Assay, Ratio, Phase 3 (AID 2283596)
# How it was run: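 HCT116 p53-bla cells (4000/well) given compound in DMSO (217-fold dilution) after 5 h, incubated 16 h at 37C. CCF4-AM substrate 2 h at room temperature; 460/530 nm emission ratio, gain fitted against DMSO.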
# [9] = target: Cellular tumor antigen p53 (Homo sapiens) (UniProt P04637); assay: TOX21_p53_BLA_p5_ratio: Tox21 HCT-116 p53 Agonism Beta-lactamase Assay, Ratio, Phase 5 (AID 2283599)
# How it was run: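 HCT-116 p53-bla cells (4000/well) plated 5 h, dosed with compound (217-fold DMSO dilution) for 16 h at 37 C; CCF4-AM substrate 2 h at room temperature. Activity is the 460/530 nm emission ratio (405 nm excitation), fitted in gain-of-signal direction versus DMSO.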
# [10] = TOX21_p53_BLA_p5_viability: Viability Assessment in the Tox21 HCT-116 p53 Agonism Beta-lactamase Assay, Phase 5 (AID 2283600)
# How it was run: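 After the 460/530 nm beta-lactamase measurement, the wells received an ATP-detection luciferase reagent; signal was read 30 min later at RT. Compound treatment lasted 16 h on cells pre-incubated 5 h post-seeding.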
# [11] = target: Cellular tumor antigen p53 (Homo sapiens) (UniProt P04637); assay: TOX21_p53_BLA_p4_ratio: Tox21 HCT-116 p53 Agonism Beta-lactamase Assay, Ratio, Phase 4 (AID 2283601)
# How it was run: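 HCT-116 p53 beta-lactamase reporter cells (4000/well) preincubated 5 h, then compound (217-fold dilution of DMSO stock) for 16 h at 37C. CCF4-AM substrate added 2 h at room temperature; 460/530 nm emission ratio fitted upward versus DMSO.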
# [12] = Tanguay_ZF_120hpf_MORT_legacy: (Legacy) Oregon State University Tanguay Lab 120 Hour Post-fertilization zebrafish Assay for Mortality (AID 2283633);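 on AC50: fitted as increase in binary mortality versus DMSO negative control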
# How it was run: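 Static waterborne exposure from 6 to 120 hpf at 28C of single dechorionated wild-type (5D) embryos per well, 0.64% DMSO final. Death recorded present/absent by brightfield at 24 and 120 hpf.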
# [13] = Tanguay_ZF_120hpf_YSE_legacy: (Legacy) Oregon State University Tanguay Lab 120 Hour Post-fertilization zebrafish Assay for Yolk Sac Edema (AID 2283634);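 on AC50: actives raise the incidence of yolk sac edema above the DMSO baseline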
# How it was run: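 Presence or absence of yolk sac edema was recorded at 120 hpf in surviving larvae. These were wild-type Tropical 5D embryos, chorion removed at 4 hpf, held in static exposure at 28C from 6 hpf with 0.64% DMSO vehicle.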
# [14] = Tanguay_ZF_120hpf_AXIS_legacy: (Legacy) Oregon State University Tanguay Lab 120 Hour Post-fertilization zebrafish Assay for Body Axis Malformation (AID 2283635);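 on AC50: potency for an increased fraction of larvae scored with body axis malformation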
# How it was run: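 Binary scoring of axis defects at 120 hpf under brightfield, fitted positive versus DMSO. Tropical 5D embryos, chorion removed by pronase at 4 hpf, were singly exposed in sealed, dark plates at 28C from 6 hpf; DMSO 0.64% final.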
# [15] = Tanguay_ZF_120hpf_EYE_legacy: (Legacy) Oregon State University Tanguay Lab 120 Hour Post-fertilization zebrafish Assay for Eye Malformation (AID 2283636);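 further: binary presence or absence of eye malformation scored by brightfield in 120 hpf larvae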
# How it was run: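 Dechorionated Tropical 5D zebrafish embryos, one per well from 6 hpf, static exposure to 120 hpf at 28C, 0.64% DMSO. Eye malformation scored present/absent by brightfield; dead embryos not scored.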
# [16] = ATG_XTT_Cytotoxicity: Cytotoxicity Assessment in the Attagene TRANS-FACTORIAL HepG2 Assay (AID 2283584)
# How it was run: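 Viability endpoint from XTT after 24 h chemical exposure of reporter-transfected human HepG2 liver cells; signal loss fitted relative to DMSO negative control.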
# [17] = Tanguay_ZF_120hpf_SNOU_legacy: (Legacy) Oregon State University Tanguay Lab 120 Hour Post-fertilization zebrafish Assay for Snout Malformation (AID 2283637)
# How it was run: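 Dechorionated tropical 5D wild-type zebrafish embryos exposed statically from 6 to 120 hpf at 28C, one per well, in 0.64% DMSO. Snout malformation scored as present/absent by brightfield at 120 hpf; dead embryos not scored.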
# [18] = Tanguay_ZF_120hpf_JAW_legacy: (Legacy) Oregon State University Tanguay Lab 120 Hour Post-fertilization zebrafish Assay for Jaw Malformation (AID 2283638);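 on AC50: active means more embryos with jaw malformation than DMSO controls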
# How it was run: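 Binary jaw-malformation call at 120 hpf by brightfield microscopy. Embryos (Tropical 5D strain, chorion removed at 4 hpf) were dosed statically at 6 hpf, one per well, at 28C with 0.64% DMSO. Embryos that died were not scored.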
# [19] = Tanguay_ZF_120hpf_OTIC_legacy: (Legacy) Oregon State University Tanguay Lab 120 Hour Post-fertilization zebrafish Assay for Otic Vesicle Malformation (AID 2283639)
# How it was run: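 Tropical 5D wild-type zebrafish embryos were exposed statically in sealed, foil-covered plates at 28C until 120 hpf, with 0.64% (vol/vol) DMSO final. Otic vesicle malformation was scored present/absent by brightfield microscopy, with DMSO as baseline.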
# [20] = TOX21_p53_BLA_p4_viability: Viability Assessment in the Tox21 HCT-116 p53 Agonism Beta-lactamase Assay, Phase 4 (AID 2283597);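 further: hits lower the luminescence signal meaning cytotoxicity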
# How it was run: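 Following a 16 h exposure at 37C, the treated HCT116 wells were first read for the FRET ratio. They were then lysed with CellTiter-Glo, and ATP luminescence was recorded after 30 min at room temperature.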
smiles,measurement,setting,value
CCOC(=O)C(C)(C)Oc1ccc(Cl)cc1,AC50,[1],15.8 µM (active)
same,outcome,[2],inactive
same,outcome,[3],inactive
same,outcome,[4],inactive
same,outcome,[5],inactive
same,outcome,[6],inactive
same,outcome,[7],inactive
same,outcome,[8],inactive
same,outcome,[9],inactive
same,outcome,[10],inactive
same,outcome,[11],inactive
same,outcome,[12],inactive
same,outcome,[13],inactive
same,AC50,[14],63.8 µM (active)
same,outcome,[15],inactive
CCCCCCCCCCO,outcome,[1],inactive
same,outcome,[2],inactive
same,outcome,[3],inactive
same,outcome,[4],inactive
same,outcome,[16],inactive
same,outcome,[5],inactive
same,outcome,[6],inactive
same,outcome,[8],inactive
same,outcome,[9],inactive
same,outcome,[10],inactive
same,outcome,[11],inactive
same,outcome,[12],inactive
same,outcome,[13],inactive
same,outcome,[14],inactive
same,outcome,[15],inactive
same,outcome,[17],inactive
same,outcome,[18],inactive
same,outcome,[19],inactive
CC(C)(C)c1cc(O)c(C(C)(C)C)cc1O,AC50,[1],89.2 µM (active)
same,AC50,[2],91.3 µM (active)
same,outcome,[3],inactive
same,AC50,[4],73.5 µM (active)
same,outcome,[5],inactive
same,AC50,[6],80.1 µM (active)
same,outcome,[7],inactive
same,AC50,[8],71.6 µM (active)
same,AC50,[20],69 µM (active)
same,AC50,[9],90.5 µM (active)
same,outcome,[10],inactive
same,outcome,[11],inactive
same,AC50,[12],11 µM (active)
same,AC50,[13],25.7 µM (active)
same,AC50,[14],25.7 µM (active)
same,outcome,[15],inactive
same,AC50,[17],35.6 µM (active)
same,AC50,[18],47.5 µM (active)
same,outcome,[19],inactive
CC=Cc1ccc(O)c(OC)c1,outcome,[1],inactive
same,outcome,[2],inactive
same,outcome,[3],inactive
same,outcome,[4],inactive
same,outcome,[16],inactive
same,outcome,[5],inactive
same,outcome,[6],inactive
same,outcome,[8],inactive
same,outcome,[10],inactive
same,outcome,[11],inactive
same,outcome,[12],inactive
same,outcome,[13],inactive
same,outcome,[14],inactive
same,outcome,[15],inactive
same,outcome,[18],inactive
same,outcome,[19],inactive
CCCCCCCCCCCCCO,outcome,[1],inactive
same,outcome,[2],inactive
same,outcome,[3],inactive
same,outcome,[4],inactive
same,outcome,[16],inactive
same,outcome,[6],inactive
same,outcome,[7],inactive
same,outcome,[8],inactive
same,outcome,[20],inactive
same,outcome,[10],inactive
same,outcome,[11],inactive
same,outcome,[12],inactive
same,outcome,[13],inactive
same,outcome,[14],inactive
same,outcome,[15],inactive
same,outcome,[17],inactive
same,outcome,[18],inactive
same,outcome,[19],inactive
CCOc1ccc2c(c1)C(C)=CC(C)(C)N2,AC50,[1],1.61 µM (active)
same,outcome,[2],inactive
same,outcome,[3],inactive
same,outcome,[4],inactive
same,outcome,[5],inactive
same,outcome,[6],inactive
same,outcome,[7],inactive
same,outcome,[8],inactive
same,outcome,[20],inactive
same,outcome,[10],inactive
same,AC50,[11],76.6 µM (active)
same,outcome,[11],inactive
same,outcome,[12],inactive
same,outcome,[13],inactive
same,outcome,[14],inactive
same,outcome,[15],inactive
same,AC50,[17],19.4 µM (active)
same,AC50,[18],15.9 µM (active)
same,outcome,[19],inactive
Nc1ccccc1N,AC50,[1],85 µM (active)
same,AC50,[2],75.8 µM (active)
same,AC50,[3],88.2 µM (active)
same,AC50,[4],68.6 µM (active)
same,outcome,[5],inactive
same,outcome,[6],inactive
same,outcome,[7],inactive
same,AC50,[8],68.5 µM (active)
same,outcome,[8],inactive
same,outcome,[9],inactive
same,outcome,[10],inactive
same,outcome,[11],inactive
same,outcome,[12],inactive
same,AC50,[13],46.3 µM (active)
same,outcome,[14],inactive
same,outcome,[15],inactive
same,outcome,[17],inactive
same,AC50,[18],49.4 µM (active)
same,outcome,[19],inactive

# Source: PubChem BioAssay (EPA / NIEHS)
